This note sets out measurements from PMC4081100, “A DNA-binding-site landscape and regulatory network analysis for NAC transcription factors in Arabidopsis thaliana”.

Holding throughout (assay): universal protein binding microarray (PBM); transcription factors of Arabidopsis thaliana; high values mean tight binding
Assay [1] deals with GST-NTL6(1-168) (Arabidopsis thaliana, UniProt Q9SCK6 1-168). The note with it: protein: recombinant; tags: GST; chain copies: 2; dsDNA, one strand shown. A digest of the protocol: (§1)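 Each value is a normalised enrichment score (E-score) describing binding. The GST-tagged proteins, NAC-domain, full-length or DNA-binding-domain, were induced in cells (zinc-finger proteins with zinc acetate added) and purified on glutathione–Sepharose 4B. They were applied at 200 to 500 nM final, in duplicate, to double-stranded custom all-10-mer Agilent 4 × 180K arrays, and gapped and ungapped 8-mers were scored.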

In assay [2] the target is T1, GST-ANAC092(1-285) full length (Arabidopsis thaliana, UniProt Q9FKA0 1-285).
T1 sequence: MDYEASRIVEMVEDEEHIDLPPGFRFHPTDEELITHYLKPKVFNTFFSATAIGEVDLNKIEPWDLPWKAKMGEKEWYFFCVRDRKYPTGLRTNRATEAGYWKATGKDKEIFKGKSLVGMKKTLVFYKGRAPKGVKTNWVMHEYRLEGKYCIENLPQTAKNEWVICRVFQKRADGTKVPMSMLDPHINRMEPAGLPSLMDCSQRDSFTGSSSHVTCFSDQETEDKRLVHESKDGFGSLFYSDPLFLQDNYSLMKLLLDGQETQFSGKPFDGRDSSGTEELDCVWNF
The settings on record: protein: recombinant; tags: GST; chain copies: 2; dsDNA, one strand shown. A digest of the protocol: as §1

In assay [3] the target is T2, GST-NST2(1-184) (Arabidopsis thaliana, UniProt Q9M274 1-184).
T2 sequence: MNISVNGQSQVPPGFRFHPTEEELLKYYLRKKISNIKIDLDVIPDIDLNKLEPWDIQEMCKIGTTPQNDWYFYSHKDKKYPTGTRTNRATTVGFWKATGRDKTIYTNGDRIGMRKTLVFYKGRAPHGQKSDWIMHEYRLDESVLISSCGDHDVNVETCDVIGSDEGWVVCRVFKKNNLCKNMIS
The note with it: protein: recombinant; tags: GST; chain copies: 2; dsDNA, one strand shown. Put shortly: as §1

Assay [4] concerns the target T3, GST-SND1(1-203) (Arabidopsis thaliana, UniProt Q9LPI7 1-203).
T3 sequence: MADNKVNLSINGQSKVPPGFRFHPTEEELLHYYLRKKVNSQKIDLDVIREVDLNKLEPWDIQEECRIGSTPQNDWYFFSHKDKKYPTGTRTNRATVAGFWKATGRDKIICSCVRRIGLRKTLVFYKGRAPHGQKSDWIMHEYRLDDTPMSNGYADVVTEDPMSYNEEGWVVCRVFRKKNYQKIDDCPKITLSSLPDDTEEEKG
The settings on record: protein: recombinant; tags: GST; chain copies: 2; dsDNA, one strand shown. A digest of the protocol:
as §1

The target in assay [5] is GST-WRKY1(266-371) (Arabidopsis thaliana, UniProt Q9SI37 266-371). The note with it: protein: recombinant; tags: GST; dsDNA, one strand shown. A digest of the protocol:
as §1

Assay [6] concerns the target T4, GST-ANAC092(1-176) (Arabidopsis thaliana, UniProt Q9FKA0 1-176).
T4 sequence: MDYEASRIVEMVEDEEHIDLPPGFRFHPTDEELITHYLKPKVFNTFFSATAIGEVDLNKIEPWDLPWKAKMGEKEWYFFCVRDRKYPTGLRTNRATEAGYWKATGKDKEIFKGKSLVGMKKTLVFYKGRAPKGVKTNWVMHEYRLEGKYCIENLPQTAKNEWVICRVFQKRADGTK
The settings on record: protein: recombinant; tags: GST; chain copies: 2; dsDNA, one strand shown. Put shortly:
as §1

Assay [7] deals with T5, GST-ANAC055(1-171) (Arabidopsis thaliana, UniProt Q9LDY8 1-171).
T5 sequence: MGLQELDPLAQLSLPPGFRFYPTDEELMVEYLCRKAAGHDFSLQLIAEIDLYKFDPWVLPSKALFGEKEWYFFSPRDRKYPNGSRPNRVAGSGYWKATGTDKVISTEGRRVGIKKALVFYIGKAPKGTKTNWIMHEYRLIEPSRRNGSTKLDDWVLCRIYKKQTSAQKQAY
The note with it: protein: recombinant; tags: GST; chain copies: 2; dsDNA, one strand shown. A digest of the protocol:
as §1

Assay [8] has as its target T6, GST-ATAF1 NAC domain (Arabidopsis thaliana, UniProt Q39013 7-158).
T6 sequence: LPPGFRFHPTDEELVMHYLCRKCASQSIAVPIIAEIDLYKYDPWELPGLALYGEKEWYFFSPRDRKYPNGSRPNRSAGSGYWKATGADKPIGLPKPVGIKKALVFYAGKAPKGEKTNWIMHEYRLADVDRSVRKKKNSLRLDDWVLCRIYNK
The note with it: protein: recombinant; tags: GST; chain copies: 2; dsDNA, one strand shown. A digest of the protocol:
as §1

Assay [9] has as its target T7, GST-NAP(1-166) (Arabidopsis thaliana, UniProt O49255 1-166).
T7 sequence: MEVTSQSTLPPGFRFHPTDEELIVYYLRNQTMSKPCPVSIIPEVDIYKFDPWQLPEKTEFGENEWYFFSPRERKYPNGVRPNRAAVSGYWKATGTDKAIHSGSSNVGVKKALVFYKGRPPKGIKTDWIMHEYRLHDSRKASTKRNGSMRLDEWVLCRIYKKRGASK
The settings on record: protein: recombinant; tags: GST; chain copies: 2; dsDNA, one strand shown. Put shortly: as §1

Assay [10] deals with T8, GST-NTL8 NAC domain (Arabidopsis thaliana, UniProt Q9XIN7 14-156).
T8 sequence: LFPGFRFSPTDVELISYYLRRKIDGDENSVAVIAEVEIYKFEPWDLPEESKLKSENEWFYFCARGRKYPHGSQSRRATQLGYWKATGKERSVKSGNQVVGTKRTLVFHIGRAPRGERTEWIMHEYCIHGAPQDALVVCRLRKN
The note with it: protein: recombinant; tags: GST; chain copies: 2; dsDNA, one strand shown. Put shortly: as §1

Assay [11] has as its target T9, GST-ANAC019 NAC domain (Arabidopsis thaliana, UniProt Q9C932 14-162).
T9 sequence: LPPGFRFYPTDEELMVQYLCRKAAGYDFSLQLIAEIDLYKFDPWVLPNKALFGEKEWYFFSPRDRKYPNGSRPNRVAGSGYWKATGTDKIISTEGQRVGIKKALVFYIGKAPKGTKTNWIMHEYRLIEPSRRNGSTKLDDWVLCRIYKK
The settings on record: protein: recombinant; tags: GST; chain copies: 2; dsDNA, one strand shown. A digest of the protocol:
as §1

Chain of GST-NTL6(1-168) (Q9SCK6 1-168): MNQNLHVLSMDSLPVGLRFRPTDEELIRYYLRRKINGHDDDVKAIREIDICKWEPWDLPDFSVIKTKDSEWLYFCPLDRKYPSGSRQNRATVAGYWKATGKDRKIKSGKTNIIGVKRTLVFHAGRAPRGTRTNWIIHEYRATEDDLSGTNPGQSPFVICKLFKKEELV
Chain of GST-WRKY1(266-371) (Q9SI37 266-371): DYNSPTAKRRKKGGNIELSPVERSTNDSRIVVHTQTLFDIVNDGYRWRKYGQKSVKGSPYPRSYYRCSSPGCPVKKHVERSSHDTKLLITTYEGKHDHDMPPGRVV

Take AGCGTTGA: the binding signal was 0.0737 E-score in assay [1]; 0.0576 E-score in assay [2]; 0.0637 E-score in assay [3]; 0.0527 E-score in [4]; 0.401 E-score in assay [5].
Take CGAAGGAA: the binding signal was found to be 0.176 E-score in assay [6]; 0.473 E-score in [1]; 0.0644 E-score in [7]; 0.057 E-score in assay [8]; 0.0784 E-score in [2]; 0.0729 E-score in [9]. Besides, the binding signal in assay [3] amounted to 0.17 E-score; in assay [10] it was 0.459 E-score; in [4], 0.3 E-score.
In the case of ACCGTTGA, the binding signal in assay [6] worked out at 0.112 E-score; in [2], 0.205 E-score; in [9], 0.132 E-score; in assay [4], 0.123 E-score; in assay [5] it was 0.404 E-score.
Take CTGTTGAC: the binding signal in assay [6] came out at 0.105 E-score; in assay [11], 0.107 E-score; in assay [2], 0.0644 E-score; in assay [4], 0.0669 E-score; in assay [5] it was 0.48 E-score.
Consider GGGGAAAC, for which the binding signal was 0.177 E-score in assay [6]; 0.17 E-score in [1]; 0.152 E-score in assay [11]; 0.217 E-score in assay [2]; 0.12 E-score in assay [9]; 0.412 E-score in assay [10]. In addition, in assay [4], the binding signal was found to be 0.209 E-score.
For the sequence CACGCGAA, the binding signal in [6] was found to be 0.343 E-score; in assay [1] it was 0.17 E-score; in [7], 0.0997 E-score; in assay [2], 0.402 E-score; in assay [3] it was 0.188 E-score; in assay [10] it was 0.0576 E-score. The binding signal in [4] worked out at 0.213 E-score.
For the sequence CTTTGACC, the results for the binding signal in [6], in assay [4] and in [5] were 0.051 E-score, 0.0526 E-score and 0.488 E-score, respectively.
Consider GAAGTAAC, for which the binding signal in [6] was determined as 0.249 E-score; in [1], 0.381 E-score; in assay [7], 0.106 E-score; in assay [8], 0.0921 E-score; in assay [2], 0.325 E-score; in assay [3], 0.301 E-score. Further, the binding signal in [10] came to 0.413 E-score; in assay [4], 0.333 E-score.
For the sequence AGGGAAAG, the binding signal in [6] stood at 0.0861 E-score; in assay [1] it was 0.115 E-score; in [11], 0.129 E-score; in assay [10], 0.473 E-score; in assay [4], 0.114 E-score.
For GTCAAGAA, the binding signal was 0.0716 E-score in [6]; 0.0615 E-score in assay [7]; 0.114 E-score in assay [8]; 0.124 E-score in [2]; 0.0595 E-score in [9]; 0.0986 E-score in assay [3]. Also, the binding signal in assay [4] worked out at 0.052 E-score; in [5], 0.436 E-score.
Consider TCAAGTCA, for which the binding signal is 0.0629 E-score in [7]; 0.0801 E-score in assay [8]; 0.196 E-score in [2]; 0.057 E-score in assay [3]; 0.171 E-score in assay [4]; 0.453 E-score in [5].
With CGTAGTCA, the binding signal in assay [11] was 0.0805 E-score; in [8], 0.117 E-score; in assay [4], 0.161 E-score; in assay [5], 0.405 E-score.
On to AAAGTCAA, for which the binding signal in assay [1] is 0.0854 E-score; in assay [7], 0.0717 E-score; in [8], 0.118 E-score; in [3], 0.0787 E-score; in assay [4], 0.118 E-score; in assay [5], 0.49 E-score.
For CCTTTGAC, the binding signal in assay [10] is 0.0589 E-score; in assay [4], 0.101 E-score; in assay [5], 0.475 E-score.
For the sequence CTGGCGTA, the binding signal in assay [6] worked out at 0.371 E-score; in assay [11], 0.106 E-score; in [7] it was 0.0635 E-score; in assay [2] it was 0.396 E-score; in assay [3], 0.203 E-score; in assay [4], 0.409 E-score.
With GGAGGGAA, the binding signal in assay [1] amounted to 0.0867 E-score; in assay [11], 0.104 E-score; in [9], 0.074 E-score; in assay [10], 0.421 E-score; in assay [4], 0.0554 E-score.
